Only some compounds are listed: those with a hit (about 12% of all), similar ones and a draw of the others.
JMJD2A Tudor inh = qHTS Assay for Inhibitors of JMJD2A-Tudor Domain. Lysine-specific demethylase 4A (Homo sapiens), O75164. AlphaScreen JMJD2A-Tudor / H3K4me3 peptide binding. Potency, µM (highest dose often 114 µM), inactives show at the top dose activity change, negative = inhibition, usual class: inhibitors. hit rate 4.4% among 390,000; note: % is set by controls: 0 for no effect and ±100 for the full control effect; nearly all actives have a fitted effect of over 50% in size
HP1b binding inh = HTS for Inhibitors of HP1-beta Chromodomain Interactions with Methylated Histone Tails | Chromobox protein homolog 1 (Homo sapiens), P83916 | AlphaScreen HP1-beta / biotin-H3K9me3 peptide binding | Potency, µM (top dose mostly 114 µM), for inactives: at the top dose activity change, negative = inhibition, hits mostly inhibitors | hit rate 0.56% among 390,000 | AID 540317, 2011; note: nearly all actives have a fitted effect of over 70% in size
Target sequence (P83916 whole entry, looked up): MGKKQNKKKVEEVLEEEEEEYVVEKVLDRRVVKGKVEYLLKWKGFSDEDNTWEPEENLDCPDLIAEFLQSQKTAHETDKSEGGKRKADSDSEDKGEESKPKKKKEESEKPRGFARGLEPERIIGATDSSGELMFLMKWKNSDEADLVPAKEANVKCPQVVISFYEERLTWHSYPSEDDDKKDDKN
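AlphaScreen: HP1-beta (50 nM) preformed 30 min with biotin-H3(1-18)K9me3 peptide (50 nM) in PBS pH 7.4, 0.01% Tween-20. Compound added for 30 min at RT, then streptavidin donor/nickel chelate acceptor beads (10 ug/mL) for 30 min.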
G9a block = qHTS Assay for Inhibitors of Histone Lysine Methyltransferase G9a; G9a H3K9 monomethylation, AlphaScreen, 2 h; Histone-lysine N-methyltransferase EHMT2 (Homo sapiens), Q96KQ7; Potency, µM (titrated, usually from 102 µM), for the others: at the top dose activity, negative = inhibition, most hits filed as inhibitors; hit rate 8.8% among 350,000; note: % is set by controls: 0 for no effect and ±100 for the full control effect; nearly all actives have a fitted effect of over 75% in size
Target sequence (Q96KQ7 913-1193 limits assumed): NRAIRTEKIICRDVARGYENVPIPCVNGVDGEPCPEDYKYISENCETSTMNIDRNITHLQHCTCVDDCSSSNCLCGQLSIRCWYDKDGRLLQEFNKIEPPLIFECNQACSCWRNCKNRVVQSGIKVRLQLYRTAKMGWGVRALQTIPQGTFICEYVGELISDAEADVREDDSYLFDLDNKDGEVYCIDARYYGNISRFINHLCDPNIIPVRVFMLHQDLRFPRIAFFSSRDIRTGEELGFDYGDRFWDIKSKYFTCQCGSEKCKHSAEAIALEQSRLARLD
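AlphaScreen detection with an anti-monomethyl H3K9 antibody quantified product after a 2 h room-temperature reaction containing 500 nM biotinylated H3K9 peptide, 20 µM SAM and 20 nM enzyme, which had been preincubated 15 min with compound.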
PLK1 PBD inh = qHTS for Inhibitors of PLK1-PDB (polo-like kinase 1 - polo-box domain): Primary Screen | Serine/threonine-protein kinase PLK1 (Homo sapiens), P53350 | Plk1 PBD binding of FITC phosphopeptide, fluorescence polarization | Potency, µM, for inactives: max response, negative = inhibition, actives largely listed as inhibitors | hit rate 2.8% among 360,000 | AID 720504, 2013; note: series mostly up to about 57 µM; % is set by controls: 0 for no effect and ±100 for the full control effect; nearly all actives have a fitted effect of over 65% in size
Sfp PPTase inh = qHTS Assay for Inhibitors of Bacillus subtilis Sfp phosphopantetheinyl transferase (PPTase) | AID 1490, 2009 | 4'-phosphopantetheinyl transferase ffp (Bacillus subtilis), Q9F4F7 | Potency, µM, without a hit: largest response in the series, negative = inhibition, usual class: inhibitors | Biochemical Sfp PPTase activity, qHTS | hit rate 3.5% among 310,000;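 note: the enzyme is Sfp with the accession as filed and its product quenches rhodamine fluorescence; 0% = enzyme reaction without inhibitor and -100% = no enzyme wells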
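Fluorescence-quenching assay: 15 nM Sfp-PPTase preincubated 15 min at room temperature with compound, then 5 uM rhodamine-CoA and 12.5 uM BHQ-2-labelled YbbR peptide added. Fluorescence (ex 525/em 598 nm) read at start and after 30 min; difference gives rate.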
BAZ2B block = qHTS Assay for Inhibitors of BAZ2B | Bromodomain adjacent to zinc finger domain protein 2B (Homo sapiens), Q9UIF8 | AlphaScreen BAZ2B-H3K14Ac peptide displacement | Potency, µM (series often up to 114 µM), without a hit: top-dose activity change, negative = inhibition, actives largely listed as inhibitors | hit rate 4.4% among 360,000; note: % is set by controls: 0 for no effect and ±100 for the full control effect; nearly all actives have a fitted effect of over 60% in size
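AlphaScreen displacement: compounds (up to 110uM) incubated 30 min at room temperature with a preformed 50 nM BAZ2B/50 nM biotinylated H3K14Ac peptide complex in PBS pH 7.4 with Tween-20. Donor and acceptor beads at 10 ug/mL final added, 20 min light-protected before reading.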
TbPYK confirm = qHTS of Trypanosoma Brucei Inhibitors: Confirmatory Assay for Cherry-picked Compounds; hit rate 67% among 890; Potency, µM (top dose mostly 76.9 µM), inactives show top-dose activity change, negative = inhibition, hits mostly inhibitors; shares compounds with PLK1 PBD inh; recombinant TbPYK, Kinase-Glo ATP luminescence; AID 720569, 2013; note: % is set by controls: 0 for no effect and ±100 for the full control effect; nearly all actives have a fitted effect of over 70% in size
TbPYK ADP-Glo = qHTS of Trypanosoma Brucei Inhibitors: Orthogonal Assay for Cherry-picked Compounds; shares compounds with PLK1 PBD inh; recombinant TbPYK, ADP-Glo luminescence, 60 min; Potency, µM (series often up to 76.9 µM), without a hit: at the top dose activity change, negative = inhibition, most hits filed as inhibitors; hit rate 62% among 890; AID 720584, 2013; note: % is set by controls: 0 for no effect and ±100 for the full control effect; nearly all actives have a fitted effect of over 75% in size
An asterisk follows results filed as active; ? = inconclusive; . = no result given; [ ] = dose if it differs, or a comment. Calls come from the whole dose curve; as a rule, active = well fitted curve in the direction sought with a large enough effect; inconclusive = small, poorly fitted or top-dose-only effect, or another doubt; inactive = no such curve, though single readings can be large; an effect the other way counts as inactive or inconclusive. Potency is the fitted concentration of half-maximal effect.

SMILES | JMJD2A Tudor inh | HP1b binding inh | G9a block | PLK1 PBD inh | Sfp PPTase inh | BAZ2B block | TbPYK confirm | TbPYK ADP-Glo
O=C(NC[C@@H](O)CO)c1c(I)c(C(=O)NC[C@@H](O)CO)c(I)c(N(CCO)C(=O)CO)c1I | . | . | 34%[21.5 µM] | . | 13% | . | . | .
COC(=O)/C(=N\Nc1ccccc1)Sc1nnc(-c2ccc(OC)cc2)n1C | ? | 24% | 5µM* | -4% | -14% | -5% | 18µM* | 18µM*
Cn1ncc(=S)[nH]c1=S | -6% | -8% | . | -22% | . | . | . | .
COc1ccc(OC(=O)Nc2ccccc2)cc1 | 0% | 18% | 1%[59 µM] | -16% | 12% | 7% | . | .
Cc1cc(=O)[nH]c(SCC(=O)Nc2nonc2C)n1 | -3% | 20% | -2% | -3% | 10% | 2% | . | .
Cc1ccc(NC(=O)C2CCC(=O)N2C(=O)OCc2ccccc2)cc1 (stereo unspecified) | -4% | 10% | -11% | -4% | -50% | -2% | . | .
COC(=O)c1cc2oc3ccccc3c2n1Cc1cc(C)ccc1C | -13% | 35% | -6%[59 µM] | . | . | 1% | . | .
Cc1[nH]c2ccccc2c1C1=CC(=O)C=CC1=O | 3.2µM* | ? | . | 3.4µM* | . | . | 0.56µM* | 2.8µM*
COc1ccccc1N1CCN(C(=O)CCc2c(C)nn(-c3ccc(N4CCCC4)nn3)c2C)CC1 | -12% | 81% | 8%[59 µM] | . | . | -1% | . | .
CC(=O)c1ccc(N2CCN(C(=O)C3CCN(S(=O)(=O)c4cccc5nonc45)CC3)CC2)cc1 | -9% | 15% | 5%[59 µM] | . | . | -13% | . | .
N#Cc1ccccc1S(=O)(=O)N1CCCC(c2nc3c(nnn3Cc3cccc(Cl)c3)c(=O)[nH]2)C1 (stereo unspecified) | -27% | 13% | 2%[59 µM] | . | . | -1% | . | .
CC(=O)Nc1cccc(NC(=O)CSc2nccn2C2CCCC2)c1 | -16% | 40% | -20%[59 µM] | . | . | -3% | . | .
COc1cccc(C(=O)CSc2nnc(CNS(C)(=O)=O)n2-c2ccc(C)cc2)c1 | 18µM* | ? | 18µM* | -19% | -27% | -24% | ? | 28µM*
CCCCCCCCSC1=CC(=O)C(OC)=C(OC)C1=O | . | . | . | 2.4µM* | . | . | 2.8µM* | 4µM*
COc1ccc2c(c1)nc(NCCO)n2C | -6%[57.1 µM] | 32% | -17% | -4% | 6% | -4% | . | .
Cc1cc(-c2cc(-c3ccc(Cl)cc3)nc(N)c2C#N)co1 | 40µM* | -9% | ? | 21µM* | 10µM* | ? | -21% | 40µM*
O=C(O)c1ccccc1OP(=O)(O)O | . | . | 0%[21.5 µM] | . | 1% | . | . | .
O=C(c1ccccc1)c1ccc2nc(-c3ccco3)c(-c3ccco3)nc2c1 | 13µM* | 16µM* | 3.2µM* | 7.5µM* | 7.1µM* | 14µM* | ? | ?
O=C(CCCn1c(=S)[nH]c2ccsc2c1=O)Nc1ccc2c(c1)OCCO2 | -30% | 9% | 3.5µM* | -7% | ? | -11% | 10µM* | 14µM*
CCOC(=O)c1ccc(NC(=O)c2sc3nc(N4CCOCC4)c4c(c3c2N)CCCC4)cc1 | 9% | 32% | 10% | -18% | -15% | -1% | ? | ?
Cc1ccc(NNS(=O)(=O)c2ccc(C)cc2)cc1 | 3.2µM* | ? | 0.79µM* | 3.8µM* | 40µM* | 20µM* | 8.9µM* | ?
C/C(N)=C(/C#N)C(=O)COC(=O)c1cccc(C)c1O | 8% | 36% | 3% | 3% | 7% | -7% | . | .
CCOC(=O)c1c(NC(=O)Cc2cccs2)sc(C(=O)NC2CCCC2)c1C | -8% | 10% | 11%[59 µM] | -2% | 27% | 6% | . | .
O=c1[nH]c2sc3c(c2c2nncn12)CCCC3 | -10% | 28% | -13%[59 µM] | -26% | 3% | 9% | ? | 35µM*
c1ccc2c(CCc3ccncc3)cccc2c1 | 3% | 74% | . | -7% | . | . | . | .
SMILES | JMJD2A Tudor inh | HP1b binding inh | G9a block | PLK1 PBD inh | Sfp PPTase inh | BAZ2B block | TbPYK confirm | TbPYK ADP-Glo
COc1ccc(S(=O)(=O)N2CCCC(C(=O)Nc3cccnc3)C2)cc1Cl (stereo unspecified) | ? | 46% | ? | 2.7µM* | -10% | -36% | -4% | -11%
CCOC(=O)N1CCN(S(=O)(=O)c2ccc(C(=O)NNc3nc4c(C)cccc4s3)cc2)CC1 | ? | -4% | 35µM* | -2% | ? | ? | ? | ?
C=CCN(C(=O)CNC(=O)c1ccco1)C(C(=O)NC1CCCCC1)c1cccnc1 (stereo unspecified) | -13% | 38% | 5% | -11% | 7% | 7% | . | .
COc1ccc(CCN(C)C(=O)COC(=O)/C=C/c2ccc(C)o2)cc1OC | ? | -19% | 35µM* | -30% | . | ? | 32µM* | 35µM*
Cc1nc2ccccc2c(=O)n1Cc1ccco1 | -3% | 55% | 8% | 1% | 8% | -3% | . | .
CCOC(=O)CSc1nnc(Cc2ccc(OC)cc2)n1-c1ccccc1 | 45µM* | 34% | 7.9µM* | -2% | 2% | 8% | 3.2µM* | 5µM*
CCCNS(=O)(=O)c1cc(-c2nnc3c4ccccc4c(C)nn23)ccc1OC | 0% | 24% | 5%[59 µM] | . | . | -2% | . | .
COc1cccc(/C=C/C(=O)OCC(=O)N2CCCC2)c1OC | -12% | 15% | . | -6% | . | . | . | .
COc1cc2c(cc1OC)C(c1ccc([N+](=O)[O-])cc1)NCC2 (stereo unspecified) | -21% | -3% | . | 12% | -2% | 2% | -6% | -9%
CCOCCCNC(=O)C(c1ccc(OC)cc1)N(Cc1cccs1)C(=O)c1ccc(NC(C)=O)cc1 (stereo unspecified) | -16% | 14% | 9%[59 µM] | . | . | 8% | . | .

High-throughput results from PubChem BioAssay.
